Among the data in PubChem BioAssay are growth inhibition, inhibition and outcome values, retold here.

The nature of assay [1]: antimalarial activity against Dd2 strain (AID 2302;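 active = growth inhibition above 50% at the single 2 µM test dose, taken to imply half-maximal potency below 2 µM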;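 also: 0% = DMSO untreated growth and 100% = chloroquine plus artemisinin killed control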). As to conditions: P. falciparum Dd2 in RBCs, LDH growth readout, 72 h; at 2 µM; stronger effect = higher value.
Assay [2] can be described thus: HepG2 cytotoxicity, primary screen, cytotoxicity control for P. falciparum antimalarial project, cell-based, ATP luminescence (AID 2303;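 active = inhibition above 50%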;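 also: 0% = DMSO wells and 100% = digitonin-killed cells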). As to conditions: HepG2 viability, 24-48 h, at 10 µM, stronger effect = higher value.
For assay [3], the target named is L-lactate dehydrogenase (Plasmodium falciparum (isolate CDC / Honduras)) (UniProt Q27743). Put plainly: PfLDH activity inhibition – cell lysate, 3D7 strain, counter-screen for P. falciparum growth inhibition project (AID 2304).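 Also: 0% = vehicle and 100% = reference inhibitor.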 The settings on record: P. falciparum 3D7 crude extract, LDH APAD/NBT absorbance; at 2 µM; stronger effect = higher value. (In general: A counterscreen serves to expose hits that act by an unwanted route or on another target.)
L-lactate dehydrogenase (Plasmodium falciparum (isolate CDC / Honduras)), sequence (Q27743 whole entry, looked up): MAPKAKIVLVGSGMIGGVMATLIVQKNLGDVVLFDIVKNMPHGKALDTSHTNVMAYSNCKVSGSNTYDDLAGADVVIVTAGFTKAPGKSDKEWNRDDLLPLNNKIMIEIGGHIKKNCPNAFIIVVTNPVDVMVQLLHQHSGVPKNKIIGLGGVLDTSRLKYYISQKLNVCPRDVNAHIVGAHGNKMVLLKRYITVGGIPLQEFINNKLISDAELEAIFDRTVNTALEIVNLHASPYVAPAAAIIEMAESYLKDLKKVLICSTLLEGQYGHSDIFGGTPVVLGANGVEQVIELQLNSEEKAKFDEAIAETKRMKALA

Assay [4] can be described thus: inhibition of 3D7 malaria parasite growth – strain 3D7 (AID 2306).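 Also: 0% = DMSO wells and 100% = chloroquine plus artemisinin control wells.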 The settings on record: P. falciparum 3D7 erythrocytic growth, LDH absorbance, 72 h; at 2 µM; stronger effect = higher value.
Assay [5] concerns the target Calcium-dependent protein kinase 1 (Plasmodium falciparum (isolate 3D7)) (UniProt P62344). Put plainly: PfCDPK1 kinase inhibitors, biochemical, TCAMS library (AID 1159585; cut-off not given, nearly all actives have IC50 up to about 0.98 µM;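 also: inhibitors leave more ATP so luminescence rises with inhibition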). As to conditions: recombinant PfCDPK1, Kinase-Glo ATP depletion luminescence. Background: Kinase-Glo reads ATP consumption through a luciferase reaction.
The target of assay [6] is Plasmodium falciparum protein kinase 6 (PK6, PF3D7_1337100) (UniProt Q8IDW1). Description: PfPK6 kinase inhibitors, biochemical, TCAMS library (AID 1159586). As to conditions: recombinant PfPK6, Kinase-Glo ATP depletion luminescence.
Plasmodium falciparum protein kinase 6 (PK6, PF3D7_1337100), sequence (Q8IDW1 1-305): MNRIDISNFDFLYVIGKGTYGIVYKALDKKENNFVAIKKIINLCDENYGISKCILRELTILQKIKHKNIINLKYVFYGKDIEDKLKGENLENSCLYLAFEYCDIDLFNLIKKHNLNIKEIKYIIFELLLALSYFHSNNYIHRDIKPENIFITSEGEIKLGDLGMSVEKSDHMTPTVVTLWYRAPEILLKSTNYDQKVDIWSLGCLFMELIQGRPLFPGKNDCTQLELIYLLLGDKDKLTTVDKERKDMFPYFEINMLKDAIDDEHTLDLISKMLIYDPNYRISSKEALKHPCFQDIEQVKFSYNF
For assay [7], the target named is Protein kinase 7 (PK7), Plasmodium falciparum 3D7 (PF3D7_0213400) (UniProt Q7YTF7). Description: inhibition of Plasmodium PK7 catalytic activity – biochemical, TCAMS antimalarial set, Kinase-Glo luminescence (AID 1159587). The settings on record: recombinant PfPK7, Kinase-Glo ATP depletion luminescence.
Protein kinase 7 (PK7), Plasmodium falciparum 3D7 (PF3D7_0213400), sequence (Q7YTF7 1-343): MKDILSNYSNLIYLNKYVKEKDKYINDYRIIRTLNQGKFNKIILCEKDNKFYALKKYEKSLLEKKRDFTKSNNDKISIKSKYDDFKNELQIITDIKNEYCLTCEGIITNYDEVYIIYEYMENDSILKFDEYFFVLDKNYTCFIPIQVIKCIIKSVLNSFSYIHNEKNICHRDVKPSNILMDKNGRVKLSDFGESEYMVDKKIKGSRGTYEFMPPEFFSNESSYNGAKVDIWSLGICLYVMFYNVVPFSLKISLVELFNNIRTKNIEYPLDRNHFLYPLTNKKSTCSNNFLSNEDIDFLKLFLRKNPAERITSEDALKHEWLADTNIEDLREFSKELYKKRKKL
Assay [8] deals with Calcium-dependent protein kinase 4 (Plasmodium falciparum (isolate 3D7)) (UniProt Q8IBS5). Put plainly: PfCDPK4 kinase inhibitors, biochemical, TCAMS library (AID 1159588; cut-off not given, nearly all actives have IC50 up to about 0.91 µM). The settings on record: recombinant PfCDPK4, Kinase-Glo ATP depletion luminescence.
Calcium-dependent protein kinase 4 (Plasmodium falciparum (isolate 3D7)), sequence (Q8IBS5 whole entry, looked up): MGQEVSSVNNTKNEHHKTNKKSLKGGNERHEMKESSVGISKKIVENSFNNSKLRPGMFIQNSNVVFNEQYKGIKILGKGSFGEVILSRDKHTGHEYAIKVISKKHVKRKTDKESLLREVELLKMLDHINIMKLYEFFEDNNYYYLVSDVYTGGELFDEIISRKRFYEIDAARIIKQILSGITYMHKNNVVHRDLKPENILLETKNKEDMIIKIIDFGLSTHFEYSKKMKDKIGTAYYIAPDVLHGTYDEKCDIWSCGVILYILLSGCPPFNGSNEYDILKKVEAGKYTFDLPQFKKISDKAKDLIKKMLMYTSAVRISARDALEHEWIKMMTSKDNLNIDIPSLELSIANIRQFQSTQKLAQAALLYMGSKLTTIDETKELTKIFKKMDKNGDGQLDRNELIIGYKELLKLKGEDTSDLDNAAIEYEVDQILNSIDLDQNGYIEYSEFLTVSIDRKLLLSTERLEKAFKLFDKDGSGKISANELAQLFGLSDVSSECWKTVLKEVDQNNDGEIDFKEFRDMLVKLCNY

SMILES strings stand for the structures. A number with no mark means an inactive call. For some of these results: Results with a measured potency or affinity are listed apart. Calls of active or inactive are those of the source. Unless noted, no rule for the calls is given here.

Calcium-dependent protein kinase 1 (Plasmodium falciparum (isolate 3D7)), sequence (P62344 whole entry, looked up): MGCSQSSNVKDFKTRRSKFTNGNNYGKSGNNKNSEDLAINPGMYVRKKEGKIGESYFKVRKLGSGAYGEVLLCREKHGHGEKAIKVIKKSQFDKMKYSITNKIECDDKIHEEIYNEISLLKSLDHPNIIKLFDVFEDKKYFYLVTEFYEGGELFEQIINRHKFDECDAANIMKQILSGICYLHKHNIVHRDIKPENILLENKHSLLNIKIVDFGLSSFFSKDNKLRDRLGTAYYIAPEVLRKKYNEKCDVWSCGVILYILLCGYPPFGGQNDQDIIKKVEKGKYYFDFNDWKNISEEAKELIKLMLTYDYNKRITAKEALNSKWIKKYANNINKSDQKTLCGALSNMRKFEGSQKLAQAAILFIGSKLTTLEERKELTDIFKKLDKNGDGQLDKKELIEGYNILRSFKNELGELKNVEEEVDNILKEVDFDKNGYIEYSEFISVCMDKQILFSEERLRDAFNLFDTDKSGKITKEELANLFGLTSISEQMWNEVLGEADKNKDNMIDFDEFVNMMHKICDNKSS

As a reminder, the inhibition is the relative decrease from the control value, in per cent. As for `Cc1ccccc1C1CCN(C2CCC(NC(=O)c3ccc(-c4ccccn4)s3)CC2)CC1` (stereo not given), the values for the growth inhibition in assay [1] and in assay [4] were 17% and 87% (active), respectively. Further, the inhibition in assay [2] was 32%; in assay [3] it was -1%. Moreover, the outcome in assay [5], in assay [6], in assay [7] and in assay [8] was inactive.

Regarding `CC(C)(C)NC(=O)c1ccc(Oc2ccc(OC(F)(F)F)cc2)c(NC(=O)C(C)(C)C)c1`, the growth inhibition in assay [1] was 2%; in assay [4], 89% (active). Further, the inhibition in assay [2] is -11%; in assay [3], 3%. The result in assay [5], in assay [6], in assay [7] and in assay [8] was inactive.

As to `CCCCCCn1c2c(c(=N)c3c1CCC3)CCCC2`, the growth inhibition in assay [1] was 76% (active); in assay [4], 99% (active). Further, the values for the inhibition in assay [2] and in assay [3] were 31% and 4%, respectively. Moreover, the result in assay [5], in assay [6], in assay [7] and in assay [8] was inactive.

Consider `CC(C)(C)c1ccc(-c2csc(NC(=O)CC(c3ccccc3)c3ccccc3)n2)cc1`, for which the growth inhibition in assay [1] is 64% (active); in assay [4] it was 86% (active). Moreover, the inhibition in assay [2] was 3%; in assay [3], -6%. Further, the result in assay [5], in assay [6], in assay [7] and in assay [8] was inactive.

As for `COc1cccc(Nc2nc(C)cc(NCc3ccc(-n4ccnc4)cc3)n2)c1`, the figures for the growth inhibition in assay [1] and in assay [4] were 99% (active) and 101% (active), respectively. Besides, the inhibition in assay [2] was -13%; in assay [3], -5%. Moreover, the outcome in assay [5], in assay [6], in assay [7] and in assay [8] was inactive.

As to `Nc1nccc2ccc(-c3cccc4ncccc34)cc12`, the results for the growth inhibition in assay [1] and in assay [4] were 94% (active) and 98% (active), respectively. Further, the inhibition in assay [2] is 40%; in assay [3], -1%. For the same compound, the result in assay [5], in assay [6], in assay [7] and in assay [8] was inactive.

For `Cc1cccc2[nH]c(-c3cccc(-c4cccc(CNCCc5cccn5C)c4)c3)nc12`, the growth inhibition in assay [1] was 49%; in assay [4] it was 91% (active). In addition, the inhibition in assay [2] is 4%; in assay [3], 2%. Also, the result in assay [5], in assay [6], in assay [7] and in assay [8] was inactive.

Take `O=C(NCCCCN1CCC(O)(c2ccc3c(c2)OCO3)CC1)c1ccc(NC(=O)c2ccc(Cl)cc2)cc1`: the growth inhibition in assay [1] is 6%; in assay [4] it was 86% (active). Further, the inhibition in assay [2] was 15%; in assay [3] it was -1%. Further, the result in assay [5], in assay [6], in assay [7] and in assay [8] was inactive.

Take `COc1ccc(S(=O)(=O)NC2CCN(c3ccnc4cc(Cl)ccc34)C2)cc1` (stereo not given): the growth inhibition in assay [1] was 86% (active); in assay [4], 100% (active). Further, the inhibition in assay [2] is 12%; in assay [3], -2%. Moreover, the result in assay [5], in assay [6], in assay [7] and in assay [8] was inactive.

Regarding `CN(c1ccc2c(c1)nc(Nc1ccc(Cl)cc1)n2C)c1ccnc(Nc2ccc(CS(C)(=O)=O)cc2)n1`, the values for the growth inhibition in assay [1] and in assay [4] were 52% (active) and 97% (active), respectively. Also, the figures for the inhibition in assay [2] and in assay [3] were 91% (active) and -7%, respectively. For the same compound, the outcome in assay [5], in assay [6], in assay [7] and in assay [8] was inactive.

For `Cc1[nH]c2ccccc2c1CC1CCN(CC2CCN(C(=O)/C=C/c3ccc(Cl)c(Cl)c3)CC2)CC1`, the figures for the growth inhibition in assay [1] and in assay [4] were 14% and 92% (active), respectively. Further, the inhibition in assay [2] was 34%; in assay [3], -3%. For the same compound, the result in assay [5], in assay [6], in assay [7] and in assay [8] was inactive.

Take `COc1cc2sc(=NC(=O)c3cccc([N+](=O)[O-])c3)n(C)c2cc1OC`: the growth inhibition in assay [1] is 79% (active); in assay [4], 92% (active). Besides, the inhibition in assay [2] was 5%; in assay [3], -3%. Besides, the outcome in assay [5], in assay [6], in assay [7] and in assay [8] was inactive.

Turning to `Cc1ccc(-n2nc(-c3ccccc3)c3cc(C(=O)NCCN)sc32)cc1`, the growth inhibition is 43% in assay [1] and 92% (active) in assay [4]. The values for the inhibition in assay [2] and in assay [3] were 28% and 2%, respectively. Moreover, the result in assay [5], in assay [6], in assay [7] and in assay [8] was inactive.

Turning to `Cc1cc(N[C@@H](Cc2ccccc2)C(=O)NC2CCCC2)nc(NCCCOC(C)C)n1`, the growth inhibition in assay [1] is 43%; in assay [4], 92% (active). Also, the results for the inhibition in assay [2] and in assay [3] were -4% and -3%, respectively. For the same compound, the result in assay [5], in assay [6], in assay [7] and in assay [8] was inactive.

In the case of `N=c1n(Cc2ccc(Cl)cc2)c2ccccc2n1CC(O)c1ccc(Cl)c(Cl)c1` (stereo not given), the growth inhibition is 99% (active) in assay [1] and 98% (active) in assay [4]. Further, the figures for the inhibition in assay [2] and in assay [3] were 58% (active) and 4%, respectively. In addition, the result in assay [5], in assay [6], in assay [7] and in assay [8] was inactive.

Take `CC(C)(C)c1ccc(S(=O)(=O)Nc2cc(Cl)ccc2Cn2ccc(N3CCNCC3)nc2=O)cc1`: the growth inhibition is 74% (active) in assay [1] and 95% (active) in assay [4]. Besides, the inhibition was -9% in assay [2] and 2% in assay [3]. Moreover, the outcome in assay [5], in assay [6], in assay [7] and in assay [8] was inactive.

In the case of `COc1ccc(-c2nc3cccnc3n2CC(=O)Nc2c(C)cc(C)cc2C)c(OC)c1`, the growth inhibition in assay [1] is 21%; in assay [4] it was 91% (active). Further, the values for the inhibition in assay [2] and in assay [3] were 77% (active) and 1%, respectively. Further, the outcome in assay [5], in assay [6], in assay [7] and in assay [8] was inactive.

On to `COc1ccc2nccc(N(C)CC3(O)CCN(CCc4ccc5c(c4)NC(=O)CS5)CC3)c2n1`, for which the growth inhibition was 67% (active) in assay [1] and 91% (active) in assay [4]. The inhibition in assay [2] is 10%; in assay [3], 1%. For the same compound, the result in assay [5], in assay [6], in assay [7] and in assay [8] was inactive.

For `O=C(/C=C/c1ccc(Cl)c(Cl)c1)NCCCCCN1CCC(NC(=O)c2cccc(Cl)c2)CC1`, the growth inhibition was 23% in assay [1] and 98% (active) in assay [4]. Moreover, the inhibition is 12% in assay [2] and -6% in assay [3]. The outcome in assay [5], in assay [6], in assay [7] and in assay [8] was inactive.

Turning to `CC1Cc2ccccc2N1S(=O)(=O)c1cccc(C(=O)Nc2nc(-c3ccccn3)cs2)c1` (stereo not given), the growth inhibition in assay [1] was 77% (active); in assay [4] it was 84% (active). In addition, the inhibition was 32% in assay [2] and -2% in assay [3]. Also, the outcome in assay [5], in assay [6], in assay [7] and in assay [8] was inactive.
